BAZ2B block: BAZ2B (human) inhibition | Q9UIF8 | Potency, µM (series often up to 114 µM), without a hit: top-dose activity change, negative = inhibition, most hits filed as inhibitors | actives 4.4% (n = 360,000) | AlphaScreen BAZ2B-H3K14Ac peptide displacement | AID 504333; further: on the % scale 0 is the no-effect control and ±100 the full control effect; nearly all actives have a fitted effect of over 60% in size
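AlphaScreen displacement of biotin-H3(5-23)K14Ac peptide (50 nM final) from BAZ2B (50 nM final) in PBS pH 7.4, 0.01% Tween-20; complex preformed 30 min RT, then compounds (top 110 uM) 30 min RT, beads 20 min dark.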
HP1b chromo inh: blocks HP1-beta chromodomain binding to methylated histone tails; Potency, µM (doses to about 114 µM), inactives show top-dose activity change, negative = inhibition, usual class: inhibitors; AlphaScreen HP1-beta / biotin-H3K9me3 peptide binding; actives 0.56% (n = 390,000); AID 540317; P83916; further: nearly all actives have a fitted effect of over 70% in size
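AlphaScreen: HP1-beta (50 nM) preformed 30 min with biotin-H3(1-18)K9me3 peptide (50 nM) in PBS pH 7.4, 0.01% Tween-20. Compound added for 30 min at RT, then streptavidin donor/nickel chelate acceptor beads (10 ug/mL) for 30 min.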
Sfp PPTase inh: Sfp phosphopantetheinyl transferase inhibition | actives 3.5% (n = 310,000) | Biochemical Sfp PPTase activity, qHTS | Potency, µM, for inactives: largest response in the series, negative = inhibition, most hits filed as inhibitors;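 further: the enzyme is Sfp with the accession as filed and its product quenches rhodamine fluorescence; 0% = enzyme reaction without inhibitor and -100% = no enzyme wells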
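Fluorescence-quenching assay with 15 nM Sfp, 5 uM rhodamine-CoA and 12.5 uM BHQ-2-labelled ybbR peptide in pH 7.6 Hepes/MgCl2 buffer. Enzyme was pre-incubated with compound for 15 min at room temperature. Rate was taken from the 30-min fluorescence change (525/598 nm).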
G9a inh: blocks human histone lysine methyltransferase G9a. Q96KQ7. G9a H3K9 monomethylation, AlphaScreen, 2 h. Potency, µM (highest dose often 102 µM), inactives show top-dose activity, negative = inhibition, usual class: inhibitors. actives 8.8% (n = 350,000). AID 504332; further: on the % scale 0 is the no-effect control and ±100 the full control effect; nearly all actives have a fitted effect of over 75% in size
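Quantitative HTS format: methyltransferase activity on a biotin-tagged H3K9 peptide is measured by AlphaScreen, using a rabbit anti-monomethyl-H3K9 antibody with streptavidin donor and anti-IgG acceptor beads. Final levels are 20 nM enzyme, 500 nM peptide, 20 uM SAM; 2 h RT.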
L3MBTL1 block: inhibitors of human L3MBTL1 | Q9Y468 | AID 485360 | Potency, µM (series often up to 57.1 µM), without a hit: at the top dose activity, negative = inhibition, most hits filed as inhibitors | AlphaScreen L3MBTL1–H3K9me1 peptide binding | actives 0.66% (n = 230,000); further: on the % scale 0 is the no-effect control and ±100 the full control effect; nearly all actives have a fitted effect of over 60% in size
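Displacement of a biotinylated histone H3(1-15) peptide monomethylated at Lys9 (75 nM) from L3MBTL1 (50 nM) was measured by AlphaScreen after a 30 min room-temperature compound incubation; cefsulodin titration served as intraplate control.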
JMJD2A Tudor: inhibitors of human JMJD2A Tudor domain. AlphaScreen JMJD2A-Tudor / H3K4me3 peptide binding. Potency, µM (titrated, usually from 114 µM), for inactives: top-dose activity change, negative = inhibition, hits mostly inhibitors. actives 4.4% (n = 390,000); further: on the % scale 0 is the no-effect control and ±100 the full control effect; nearly all actives have a fitted effect of over 50% in size
* hit, by the source's call; ? = inconclusive; . = no result shown; ! = a repeat was not active; [ ] = dose if it differs, or a comment. Sampled rows, rich in hits. Any-hit rate of the full collection: about 12%. The call rests on the fitted dose curve; in most records, active means well fitted curve in the direction sought with a large enough effect; inconclusive means small, poorly fitted or top-dose-only effect, or another doubt; inactive means no such curve, though single readings can be large; an effect the other way counts as inactive or inconclusive. Potency means the concentration at half of the fitted maximal effect.

SMILES	BAZ2B block	HP1b chromo inh	Sfp PPTase inh	G9a inh	L3MBTL1 block	JMJD2A Tudor
COc1cc(C(F)(F)F)c(C(=O)NCc2cccc(Cl)c2)cn1	4%	46%	9%	79µM*	1%	10%
CC(=O)c1ccc(-c2ccc(C(=O)N3CCN(c4ccc(F)cc4)CC3)o2)cc1	.	0%	-11%	32µM*	?	?
Cc1nn(Cc2ccc(C(=O)Nc3ccccc3F)cc2)c(C)c1Cl	6%	49%	?	45µM*	-21%	4%
COCCCNCCCCSc1ccc(Cl)cc1	?	?	-8%	3.5µM*	4%	10µM*
Cc1ccc(NS(=O)(=O)c2ccc3[nH]c4c(c3c2)CCCCCC4)cc1C	-27%	-17%	.	?	.	?
Cn1nc(C(F)(F)F)c(-c2ccccc2)c1NC(=O)c1nccnc1C(=O)O	79µM*	35%	-15%	.	.	?
O=C1CCc2cc(S(=O)(=O)Nc3cccc4ccccc34)ccc2N1	.	.	.	.	.	-25%
Cc1nn(-c2ccccn2)c2nc(-c3cccs3)cc(C(=O)NCc3ccco3)c12	-11%	22%	?	45µM*	.	?
O=C(c1ccccc1O)N(Cc1ccccc1)Cc1cccs1	.	.	.	.	.	-18%
COc1cc(C(c2nnnn2C2CCCC2)N2CCc3ccccc3C2)ccc1O (stereo not drawn)	-30%	?	18µM*	1.8µM*	4%	?
COc1ccc2[nH]c(N=Nc3ccccc3C)c(O)c2c1	?	-12%	-10%	13µM*	-7%	45µM*
CC(=O)c1ccc(NC(=O)C2CCCN(S(=O)(=O)c3cn(C)cn3)C2)cc1 (stereo not drawn)	-18%	37%	.	-3%[12.7 µM]	.	11%
OCC1(Cc2ccccc2)CCCN(Cc2ccc(-c3ccco3)cc2)C1 (stereo not drawn)	45µM*	-23%	-13%	.	-10%	?
COc1ccc(C(CNC(=O)c2oc3ccc(C)cc3c2C)N2CCOCC2)cc1 (stereo not drawn)	-23%	32%	.	-8%[59 µM]	.	-14%
Cc1ccccc1NC(=O)c1cc(-c2ccco2)nc2ccccc12	.	?	.	.	.	20µM*
O=C(NNC(=O)C1C2C=CC(C2)C1C(=O)O)c1ccccc1O (stereo not drawn)	50µM*	37%	?	-8%	.	-17%
CN(C)c1ccc(C(C(=O)NCc2ccccc2)N(Cc2ccco2)C(=O)c2snc(C(N)=O)c2N)cc1 (stereo not drawn)	?	-16%	7%	35µM*	.	?
Cc1ccc(C)c(N2CCN(C(=O)C3CCCN(S(=O)(=O)c4ccc5c(c4)oc(=O)n5C)C3)CC2)c1 (stereo not drawn)	-20%	17%	.	-38%[59 µM]	.	-25%
COc1ccc(-n2c(C)cc(/C=C/c3nc(O)c([N+](=O)[O-])c(=O)[nH]3)c2C)cc1	50µM*	?	10%	28µM*	?	-3%[11.4 µM]
O=C(CCc1ccc(O)cc1)c1c(O)cc(O)cc1O	4%	36%	50µM*!	22%[59 µM]	.	-18%
CCc1ccc(NC(=O)CN2C(=O)C(c3ccc(C)cc3)=NC23CCCCC3)cc1	-3%	18%	.	-5%[59 µM]	.	-17%
N/C(=N\OC(=O)c1ccccc1Cl)c1ccccn1	0%	10%	16%	71µM*	1%	-15%
CC1N(C)c2cc(NC(=O)c3ccco3)ccc2C1(C)C (stereo not drawn)	50µM*	-11%	-24%	?	-14%	?
CCc1ccc(CNC(=O)CCN2C(=O)COc3ccccc32)cc1	2%	0%	.	-3%[59 µM]	.	-15%
Cc1ccc(-c2ccc(/C=N/N=C3/NC(=O)C(CC(=O)O)S3)o2)c([N+](=O)[O-])c1 (stereo not drawn)	?	1%	20µM*	13%[2.33 µM]	.	-35%
SMILES	BAZ2B block	HP1b chromo inh	Sfp PPTase inh	G9a inh	L3MBTL1 block	JMJD2A Tudor
COc1ccc(N2CCN(Cc3cc(=O)oc4cc(-c5ccccc5)c(O)cc34)CC2)cc1	13%	9%	4%	-14%[59 µM]	-2%	-24%
Cc1c(NC2=C(Cl)C(=O)N(c3ccccc3Cl)C2=O)c(=O)n(-c2ccccc2)n1C	-38%	2%	50µM*	40µM*	?	?
COc1ccc(-c2nn(-c3ccccc3)cc2CNCc2cccnc2)c(F)c1	-15%	28%	-10%	.	-5%	-16%
Cc1oc(-c2ccc(Cl)cc2)nc1CS(=O)CC(=O)NCc1ccc(Cl)cc1 (stereo not drawn)	-22%	50%	.	-30%[59 µM]	.	-5%
CCOc1ccccc1/C=C/c1onc(C)c1S(=O)(=O)N1CCC(C(=O)N2CCCCC2)CC1	2%	41%	.	4%[59 µM]	.	-13%
CCc1ccc2oc(C(=O)Nc3ccccc3C(=O)OC)cc(=O)c2c1	3%	46%	.	4%[59 µM]	.	12%
Cc1cc(C)nc(SCCc2ccncc2)n1	10%	21%	-6%	4µM*	-8%	4.5µM*
OC(CN1CCOCC1)Cn1c2c(c3ccccc31)CCCC2 (stereo not drawn)	?	6%	5%	?	-3%	?
O=C(COC(=O)Cc1c(F)cccc1Cl)Nc1ccc2[nH]c(=O)[nH]c2c1	.	-8%	.	.	-8%	-23%
CCOc1ccc(S(=O)(=O)N2CCN(c3cc(Cl)ccc3Cl)CC2)c2ccccc12	-9%	19%	.	-32%[59 µM]	.	-1%
Brc1ccc(-c2cn3cc(Cc4ccccc4)sc3n2)cc1	2%[57.1 µM]	21%	.	6%[59 µM]	.	-14%
O=C(Nc1ccc(Cl)cc1)[C@@H]1[C@@H]2C(=O)N(c3ccc4ccccc4c3)C(=O)[C@@H]2[C@H]2C=CC=NN21	?	-4%	40µM*	3.2µM*	.	63µM*
Cc1cc2c(s1)c1cnn(Cc3ccc(C#N)cc3)c(=O)c1n2C	.	.	.	.	.	-3%
COc1ccc(OCC(O)Cn2c(NCCO)nc3c2c(=O)n(C)c(=O)n3C)cc1 (stereo not drawn)	2%	14%	.	-1%[59 µM]	.	-12%
COc1ccccc1N(C(=O)c1snc(C(N)=O)c1N)C(C(=O)NC1CCCC1)c1ccco1 (stereo not drawn)	-5%	26%	8%	-12%	?	-29%
C=C[C@]1(C)Cc2occ(C)c2C[C@H]1C(=C)C(=O)O	.	.	7%	.	.	.
CCOCCCN(C(=O)c1snc(C(N)=O)c1N)C(C(=O)NC1CCCC1)c1ccc(F)cc1 (stereo not drawn)	6%	41%	13%	-3%	.	-7%
O=C(NC1CCCC1)C(c1ccncc1)N(CC1CCCO1)C(=O)Cn1nnc(-c2cccs2)n1 (stereo not drawn)	11%	22%	7%	50µM*	5%	-8%
Fc1ccccc1-c1nc2ccccc2[nH]1	3%	17%	-21%	4%[0.501 µM]	55%	-8%
O=C(NC(=S)Nc1cccnc1Cl)c1ccc(Cl)cc1	-20%	-4%	?	40µM*	.	-3%
Cc1ccccc1OCCC(=O)OCC(=O)Nc1ccc(N2CCOCC2)cc1	-15%	19%	5%	-4%[12.7 µM]	.	-14%

High-throughput results as filed in PubChem.
